# Measurements taken from publication PMC8384837, “Expanding the binding specificity for RNA recognition by a PUF domain”.
# What was measured:
# Assay in all cases: yeast three-hybrid, YBZ-1, SC-Leu-His + 0.5 mM 3-AT, 4 days
# Conditions in all cases: tags: N-Gal4 AD-HA kept; label: inside an RPR1-promoter hybrid RNA with tandem MS2 sites; ssRNA
# PUM1 PUF domain R3-VYP = PUM1 PUF domain R3-VYP (Homo sapiens, UniProt Q14671 828-1176, C935V;R936Y;Q939P)
# Method in brief: (§1)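 Sequencing with Illumina followed PCR amplification of the repeat regions from transformants grown four days on SC-Leu (input) or SC-Leu-His + 0.5 mM 3-AT (selection). The transformants were strain YBZ-1 with a LexA–MS2 coat fusion and a HIS3 reporter, carrying Pumilio-1 PUF domain libraries and matching RNA elements. The interaction score is the log change in variant frequency from input to selection, computed in log2 with a pseudocount of 1 for absent variants.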
# PUM1 PUF domain R3-LSK = PUM1 PUF domain R3-LSK (Homo sapiens, UniProt Q14671 828-1176, C935L;R936S;Q939K)
# Method in brief: as §1
# PUM1 PUF domain R3-PHH = PUM1 PUF domain R3-PHH (Homo sapiens, UniProt Q14671 828-1176, C935P;R936H;Q939H)
# Method in brief: as §1
# PUM1 PUF domain R4-DWI = PUM1 PUF domain R4-DWI (Homo sapiens, UniProt Q14671 828-1176, N971D;H972W;Q975I)
# Method in brief: as §1
# PUM1 PUF domain R4-GNT = PUM1 PUF domain R4-GNT (Homo sapiens, UniProt Q14671 828-1176, N971G;H972N;Q975T)
# Method in brief: as §1
# PUM1 PUF domain R4-PYS = PUM1 PUF domain R4-PYS (Homo sapiens, UniProt Q14671 828-1176, N971P;H972Y;Q975S)
# Method in brief: as §1
# PUM1 PUF domain R2-PWL = PUM1 PUF domain R2-PWL (Homo sapiens, UniProt Q14671 828-1176, N899P;Y900W;Q903L)
# Method in brief: as §1
# PUM1 PUF domain R1-RSE = PUM1 PUF domain R1-RSE (Homo sapiens, UniProt Q14671 828-1176, S863R;R864S;Q867E)
# Method in brief: as §1
# PUM1 PUF domain R1-YGR = PUM1 PUF domain R1-YGR (Homo sapiens, UniProt Q14671 828-1176, S863Y;R864G;Q867R)
# Method in brief: as §1
# PUM1 PUF domain R3-AIR = PUM1 PUF domain R3-AIR (Homo sapiens, UniProt Q14671 828-1176, C935A;R936I;Q939R)
# Method in brief: as §1
# PUM1 PUF domain R4-DFL = PUM1 PUF domain R4-DFL (Homo sapiens, UniProt Q14671 828-1176, N971D;H972F;Q975L)
# Method in brief: as §1
# PUM1 PUF domain R1-RCT = PUM1 PUF domain R1-RCT (Homo sapiens, UniProt Q14671 828-1176, S863R;R864C;Q867T)
# Method in brief: as §1
# PUM1 PUF domain R7-DNV = PUM1 PUF domain R7-DNV (Homo sapiens, UniProt Q14671 828-1176, S1079D;E1083V)
# Method in brief: as §1
# PUM1 PUF domain R7-RSW = PUM1 PUF domain R7-RSW (Homo sapiens, UniProt Q14671 828-1176, S1079R;N1080S;E1083W)
# Method in brief: as §1
# PUM1 PUF domain R5-SRM = PUM1 PUF domain R5-SRM (Homo sapiens, UniProt Q14671 828-1176, C1007S;Q1011M)
# Method in brief: as §1
# PUM1 PUF domain R6-SWG = target: T1, PUM1 PUF domain R6-SWG (Homo sapiens, UniProt Q14671 828-1176, N1043S;Y1044W;Q1047G)
# T1 sequence: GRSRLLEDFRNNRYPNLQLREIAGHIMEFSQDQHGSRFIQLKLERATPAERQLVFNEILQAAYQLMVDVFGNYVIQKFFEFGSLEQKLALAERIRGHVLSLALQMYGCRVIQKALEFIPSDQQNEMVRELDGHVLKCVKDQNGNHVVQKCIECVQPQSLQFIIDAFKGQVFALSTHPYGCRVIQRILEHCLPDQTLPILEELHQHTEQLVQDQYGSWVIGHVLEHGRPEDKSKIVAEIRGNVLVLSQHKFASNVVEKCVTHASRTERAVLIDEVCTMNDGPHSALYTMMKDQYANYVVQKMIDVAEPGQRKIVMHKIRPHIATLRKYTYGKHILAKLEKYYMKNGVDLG
# Method in brief: as §1
# PUM1 PUF domain R8-GYR = PUM1 PUF domain R8-GYR (Homo sapiens, UniProt Q14671 828-1176, N1122G;Q1126R)
# Method in brief: as §1
# PUM1 PUF domain R8-RHW = PUM1 PUF domain R8-RHW (Homo sapiens, UniProt Q14671 828-1176, N1122R;Y1123H;Q1126W)
# Method in brief: as §1
# PUM1 PUF domain R8-KRK = PUM1 PUF domain R8-KRK (Homo sapiens, UniProt Q14671 828-1176, N1122K;Y1123R;Q1126K)
# Method in brief: as §1
# PUM1 PUF domain R7-RCC = PUM1 PUF domain R7-RCC (Homo sapiens, UniProt Q14671 828-1176, S1079R;N1080C;E1083C)
# Method in brief: as §1
sequence,measurement,setting,value
GGCUAGAACUAGUGGAUCCCCCGGCGCCCGGCGGCUCGAGCCCGGGUAAGUGUAAUUAGUCUGCAUGCCGCCGGGCGCCAUGCCUGCAGGUCGACUCUAGAAAACAUG,binding signal,PUM1 PUF domain R3-VYP,2.9 log2 enrichment (interaction score)
same,binding signal,PUM1 PUF domain R3-LSK,5.2 log2 enrichment (interaction score)
same,binding signal,PUM1 PUF domain R3-PHH,2.2 log2 enrichment (interaction score)
GGCUAGAACUAGUGGAUCCCCCGGCGCCCGGCGGCUCGAGCCCGGGUAAGUGUACAUAGUCUGCAUGCCGCCGGGCGCCAUGCCUGCAGGUCGACUCUAGAAAACAUG,binding signal,PUM1 PUF domain R4-DWI,5.64 log2 enrichment (interaction score)
same,binding signal,PUM1 PUF domain R4-GNT,0.59 log2 enrichment (interaction score)
same,binding signal,PUM1 PUF domain R4-PYS,5.7 log2 enrichment (interaction score)
GGCUAGAACUAGUGGAUCCCCCGGCGCCCGGCGGCUCGAGCCCGGGUAAGUGUAAAGAGUCUGCAUGCCGCCGGGCGCCAUGCCUGCAGGUCGACUCUAGAAAACAUG,binding signal,PUM1 PUF domain R2-PWL,6.99 log2 enrichment (interaction score)
GGCUAGAACUAGUGGAUCCCCCGGCGCCCGGCGGCUCGAGCCCGGGUAAGUGUAAAUCGUCUGCAUGCCGCCGGGCGCCAUGCCUGCAGGUCGACUCUAGAAAACAUG,binding signal,PUM1 PUF domain R1-RSE,2.49 log2 enrichment (interaction score)
same,binding signal,PUM1 PUF domain R1-YGR,5.61 log2 enrichment (interaction score)
GGCUAGAACUAGUGGAUCCCCCGGCGCCCGGCGGCUCGAGCCCGGGUAAGUGUAAGUAGUCUGCAUGCCGCCGGGCGCCAUGCCUGCAGGUCGACUCUAGAAAACAUG,binding signal,PUM1 PUF domain R3-AIR,2.87 log2 enrichment (interaction score)
same,binding signal,PUM1 PUF domain R3-LSK,6.88 log2 enrichment (interaction score)
GGCUAGAACUAGUGGAUCCCCCGGCGCCCGGCGGCUCGAGCCCGGGUAAGUGUAUAUAGUCUGCAUGCCGCCGGGCGCCAUGCCUGCAGGUCGACUCUAGAAAACAUG,binding signal,PUM1 PUF domain R4-GNT,3.55 log2 enrichment (interaction score)
same,binding signal,PUM1 PUF domain R4-PYS,5.95 log2 enrichment (interaction score)
same,binding signal,PUM1 PUF domain R4-DFL,2.93 log2 enrichment (interaction score)
GGCUAGAACUAGUGGAUCCCCCGGCGCCCGGCGGCUCGAGCCCGGGUAAGUGUAAAUUGUCUGCAUGCCGCCGGGCGCCAUGCCUGCAGGUCGACUCUAGAAAACAUG,binding signal,PUM1 PUF domain R1-YGR,6.42 log2 enrichment (interaction score)
same,binding signal,PUM1 PUF domain R1-RCT,4.25 log2 enrichment (interaction score)
GGCUAGAACUAGUGGAUCCCCCGGCGCCCGGCGGCUCGAGCCCGGGUAAGUUUAAAUAGUCUGCAUGCCGCCGGGCGCCAUGCCUGCAGGUCGACUCUAGAAAACAUG,binding signal,PUM1 PUF domain R7-DNV,3.87 log2 enrichment (interaction score)
same,binding signal,PUM1 PUF domain R7-RSW,2.57 log2 enrichment (interaction score)
GGCUAGAACUAGUGGAUCCCCCGGCGCCCGGCGGCUCGAGCCCGGGUAAGUGUGAAUAGUCUGCAUGCCGCCGGGCGCCAUGCCUGCAGGUCGACUCUAGAAAACAUG,binding signal,PUM1 PUF domain R5-SRM,1.99 log2 enrichment (interaction score)
GGCUAGAACUAGUGGAUCCCCCGGCGCCCGGCGGCUCGAGCCCGGGUAAGUGUAAAUGGUCUGCAUGCCGCCGGGCGCCAUGCCUGCAGGUCGACUCUAGAAAACAUG,binding signal,PUM1 PUF domain R1-RSE,0.71 log2 enrichment (interaction score)
same,binding signal,PUM1 PUF domain R1-YGR,2.18 log2 enrichment (interaction score)
same,binding signal,PUM1 PUF domain R1-RCT,3.84 log2 enrichment (interaction score)
GGCUAGAACUAGUGGAUCCCCCGGCGCCCGGCGGCUCGAGCCCGGGUAAGUGUAAAUAGUCUGCAUGCCGCCGGGCGCCAUGCCUGCAGGUCGACUCUAGAAAACAUG,binding signal,PUM1 PUF domain R4-DWI,6.41 log2 enrichment (interaction score)
same,binding signal,PUM1 PUF domain R3-VYP,5.74 log2 enrichment (interaction score)
same,binding signal,PUM1 PUF domain R6-SWG,4.18 log2 enrichment (interaction score)
same,binding signal,PUM1 PUF domain R5-SRM,2.84 log2 enrichment (interaction score)
same,binding signal,PUM1 PUF domain R8-GYR,5.16 log2 enrichment (interaction score)
same,binding signal,PUM1 PUF domain R4-DFL,5.04 log2 enrichment (interaction score)
same,binding signal,PUM1 PUF domain R3-PHH,4.19 log2 enrichment (interaction score)
same,binding signal,PUM1 PUF domain R8-RHW,2.9 log2 enrichment (interaction score)
same,binding signal,PUM1 PUF domain R8-KRK,3.65 log2 enrichment (interaction score)
GGCUAGAACUAGUGGAUCCCCCGGCGCCCGGCGGCUCGAGCCCGGGUAAGCGUAAAUAGUCUGCAUGCCGCCGGGCGCCAUGCCUGCAGGUCGACUCUAGAAAACAUG,binding signal,PUM1 PUF domain R8-GYR,5.09 log2 enrichment (interaction score)
same,binding signal,PUM1 PUF domain R8-RHW,4.05 log2 enrichment (interaction score)
same,binding signal,PUM1 PUF domain R8-KRK,4.95 log2 enrichment (interaction score)
GGCUAGAACUAGUGGAUCCCCCGGCGCCCGGCGGCUCGAGCCCGGGUAAGUCUAAAUAGUCUGCAUGCCGCCGGGCGCCAUGCCUGCAGGUCGACUCUAGAAAACAUG,binding signal,PUM1 PUF domain R7-RCC,2.43 log2 enrichment (interaction score)
GGCUAGAACUAGUGGAUCCCCCGGCGCCCGGCGGCUCGAGCCCGGGUAAGUGAAAAUAGUCUGCAUGCCGCCGGGCGCCAUGCCUGCAGGUCGACUCUAGAAAACAUG,binding signal,PUM1 PUF domain R6-SWG,1.35 log2 enrichment (interaction score)
